Results from PubChem BioAssay (NCATS).
A number with no mark means an inactive call. Records with an inconclusive call do not appear. Where a call stands in place of a potency, no number is given. The source made the active and inactive calls. Unless noted, calls follow the shape of the dose curve; as a rule, active = well fitted curve in the direction sought with a large enough effect; inconclusive = small, poorly fitted or top-dose-only effect, or another doubt; inactive = no such curve, though single readings can be large; an effect the other way counts as inactive or inconclusive.

What was measured:
[1] = qHTS for Inhibitors of Plasmodium falciparum (7G8) proliferation (AID 504316); also: nearly all actives have a fitted effect of over 65% in size; also: potency is read from the fitted curve at half-maximal effect; as to activity change, negative = inhibition: series mostly up to about 6.7 µM
Procedure, shortened: (§1)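 Parasite growth measured as SYBR Green DNA fluorescence (ex 485, em 535 nm) after overnight lysis following 72 h culture at 37 °C, 0.3% parasitemia, 2.5% hematocrit. Values normalized against DMSO and 0.29 uM artemisinin controls, with plate-stack correction.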

[2] = qHTS for Inhibitors of Plasmodium falciparum (HB3) proliferation (AID 504318); also: nearly all actives have a fitted effect of over 60% in size; also: potency is read from the fitted curve at half-maximal effect
Procedure, shortened: as §1

[3] = qHTS for Inhibitors of Plasmodium falciparum (CP250) proliferation (AID 504320); also: potency is read from the fitted curve at half-maximal effect
Procedure, shortened: as §1

[4] = target: Atrial natriuretic peptide receptor 1 (Homo sapiens) (UniProt P16066); assay: Natriuretic polypeptide receptor (hNpr1) antagonism - Pilot CMLD screen (AID 1347052; calls by dose curve;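 also: HEK293 cells with hNpr1 stimulated by hNppA peptide at 0.1 nM; cGMP level read as GloSensor luciferase luminescence after agonist stimulation; series mostly up to about 9.2 µM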)
Sequence of Atrial natriuretic peptide receptor 1 (Homo sapiens) (P16066 whole entry, looked up): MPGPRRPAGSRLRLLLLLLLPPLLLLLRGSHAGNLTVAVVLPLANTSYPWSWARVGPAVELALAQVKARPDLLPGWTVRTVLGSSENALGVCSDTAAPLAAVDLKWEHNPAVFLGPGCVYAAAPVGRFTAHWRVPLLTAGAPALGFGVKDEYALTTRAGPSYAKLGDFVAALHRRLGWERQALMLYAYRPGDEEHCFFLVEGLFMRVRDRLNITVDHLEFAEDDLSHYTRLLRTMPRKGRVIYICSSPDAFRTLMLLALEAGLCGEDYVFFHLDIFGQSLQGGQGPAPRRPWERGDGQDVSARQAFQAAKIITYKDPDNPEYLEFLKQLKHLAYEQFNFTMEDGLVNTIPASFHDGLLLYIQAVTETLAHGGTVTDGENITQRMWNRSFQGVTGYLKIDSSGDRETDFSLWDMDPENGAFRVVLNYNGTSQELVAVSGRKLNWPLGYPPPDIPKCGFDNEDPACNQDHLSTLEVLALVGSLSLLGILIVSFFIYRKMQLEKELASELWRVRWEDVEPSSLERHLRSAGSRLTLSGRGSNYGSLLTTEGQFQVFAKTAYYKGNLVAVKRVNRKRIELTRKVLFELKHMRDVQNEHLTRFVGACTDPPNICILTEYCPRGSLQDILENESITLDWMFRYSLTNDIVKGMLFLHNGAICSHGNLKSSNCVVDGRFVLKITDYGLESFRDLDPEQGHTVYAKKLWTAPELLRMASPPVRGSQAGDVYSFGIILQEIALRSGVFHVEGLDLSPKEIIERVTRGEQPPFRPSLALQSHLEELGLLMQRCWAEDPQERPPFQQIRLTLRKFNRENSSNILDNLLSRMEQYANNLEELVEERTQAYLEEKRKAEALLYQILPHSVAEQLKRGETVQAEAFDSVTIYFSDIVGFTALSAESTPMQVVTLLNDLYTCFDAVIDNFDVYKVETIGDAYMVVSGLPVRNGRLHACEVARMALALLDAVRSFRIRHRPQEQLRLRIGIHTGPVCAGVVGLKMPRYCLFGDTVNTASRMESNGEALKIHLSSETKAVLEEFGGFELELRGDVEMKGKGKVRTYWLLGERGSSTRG

[5] = target: Cytochrome P450 2C9 (Homo sapiens) (UniProt P11712); assay: qHTS Assay for Inhibitors and Substrates of Cytochrome P450 2C9 (AID 883); also: nearly all actives have a fitted effect of over 60% in size
Sequence of Cytochrome P450 2C9 (Homo sapiens) (P11712 whole entry, looked up): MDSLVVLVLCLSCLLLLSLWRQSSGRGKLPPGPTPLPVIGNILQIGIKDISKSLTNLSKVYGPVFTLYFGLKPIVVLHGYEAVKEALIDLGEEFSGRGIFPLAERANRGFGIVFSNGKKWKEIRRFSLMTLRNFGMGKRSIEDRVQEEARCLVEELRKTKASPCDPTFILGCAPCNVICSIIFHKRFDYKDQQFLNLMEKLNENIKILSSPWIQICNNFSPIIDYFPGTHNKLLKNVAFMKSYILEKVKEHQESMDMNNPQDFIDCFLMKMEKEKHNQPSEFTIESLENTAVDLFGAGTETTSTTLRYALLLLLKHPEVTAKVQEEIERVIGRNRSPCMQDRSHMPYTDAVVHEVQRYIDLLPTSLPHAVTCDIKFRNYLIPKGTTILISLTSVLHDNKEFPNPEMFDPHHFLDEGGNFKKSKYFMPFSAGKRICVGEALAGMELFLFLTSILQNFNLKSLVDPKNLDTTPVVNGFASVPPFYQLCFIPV
Procedure, shortened: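 Human CYP2C9 (10nM) with Luciferin-H at 100uM (its KM) in 25mM KPO4; compound preincubated 10 min at 37C, then NADPH regeneration for 60 min at 37C. Luciferin read by luminescence after detection reagent; normalized to 57uM sulphaphenazole as full inhibition.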

[6] = target: Cytochrome P450 3A4 (Homo sapiens) (UniProt P08684); assay: qHTS Assay for Inhibitors and Substrates of Cytochrome P450 3A4 (AID 884); also: potency is read from the fitted curve at half-maximal effect; nearly all actives have a fitted effect of over 50% in size
Sequence of Cytochrome P450 3A4 (Homo sapiens) (P08684 whole entry, looked up): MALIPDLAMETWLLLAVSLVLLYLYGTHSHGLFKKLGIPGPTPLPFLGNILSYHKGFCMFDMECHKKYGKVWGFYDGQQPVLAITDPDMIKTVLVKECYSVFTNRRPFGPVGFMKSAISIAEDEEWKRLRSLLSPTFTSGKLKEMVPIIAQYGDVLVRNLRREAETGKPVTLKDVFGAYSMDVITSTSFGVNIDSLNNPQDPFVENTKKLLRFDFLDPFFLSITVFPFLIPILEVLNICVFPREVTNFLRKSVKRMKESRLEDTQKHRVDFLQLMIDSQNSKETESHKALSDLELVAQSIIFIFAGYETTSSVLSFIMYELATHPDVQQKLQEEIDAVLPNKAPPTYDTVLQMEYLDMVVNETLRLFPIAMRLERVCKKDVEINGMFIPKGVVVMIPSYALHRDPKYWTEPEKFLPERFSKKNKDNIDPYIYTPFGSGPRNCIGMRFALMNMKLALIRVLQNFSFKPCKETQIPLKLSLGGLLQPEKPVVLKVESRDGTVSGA
Procedure, shortened: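 Luminescent readout of luciferin produced by CYP3A4 (20 nM) dealkylation of Luciferin-PPXE, 25 uM (its KM). NADPH-driven reaction ran 60 min at RT after 10 min compound preincubation; data scaled to 57 uM ketoconazole as 100% inhibition.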

[7] = target: Cytochrome P450 3A4 (Homo sapiens) (UniProt P08684); assay: qHTS Assay for Activators of Cytochrome P450 3A4 (AID 885); also: nearly all actives have a fitted effect of over 65% in size
Procedure, shortened: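 Human CYP3A4 dealkylates Luciferin-PPXE to luciferin, which luciferase detection converts to light. Substrate was at its KM (25uM), buffer 200mM KPO4, reaction 60 min at RT.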

[8] = target: Cytochrome P450 2D6 (Homo sapiens) (UniProt P10635); assay: qHTS Assay for Inhibitors and Substrates of Cytochrome P450 2D6 (AID 891);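 also: luciferin methyl ether substrate demethylated by CYP2D6 with NADPH regeneration; nearly all actives have a fitted effect of over 60% in size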
Sequence of Cytochrome P450 2D6 (Homo sapiens) (P10635 whole entry, looked up): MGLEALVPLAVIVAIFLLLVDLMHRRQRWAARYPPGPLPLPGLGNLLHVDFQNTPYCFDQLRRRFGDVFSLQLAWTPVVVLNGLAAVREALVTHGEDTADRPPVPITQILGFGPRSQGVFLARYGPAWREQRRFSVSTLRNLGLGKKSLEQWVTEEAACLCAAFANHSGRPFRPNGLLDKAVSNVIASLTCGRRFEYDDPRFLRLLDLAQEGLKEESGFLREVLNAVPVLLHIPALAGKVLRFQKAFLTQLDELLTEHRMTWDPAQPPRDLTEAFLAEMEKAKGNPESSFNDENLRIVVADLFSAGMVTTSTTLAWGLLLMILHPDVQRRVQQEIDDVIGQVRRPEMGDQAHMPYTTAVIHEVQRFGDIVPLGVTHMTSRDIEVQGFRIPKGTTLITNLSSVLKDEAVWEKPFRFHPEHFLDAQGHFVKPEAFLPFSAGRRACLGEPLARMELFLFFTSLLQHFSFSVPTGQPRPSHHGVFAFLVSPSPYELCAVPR
Procedure, shortened: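 Luminescent read-out of luciferin formed by 5 nM human CYP2D6 demethylating 30 uM Luciferin-ME EGE (Km level) over 60 min at room temperature after NADPH regeneration addition. Data normalized to full inhibition by 1.43 uM quinidine.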

[9] = target: Cytochrome P450 2C19 (Homo sapiens) (UniProt P33261); assay: qHTS Assay for Inhibitors and Substrates of Cytochrome P450 2C19 (AID 899); also: nearly all actives have a fitted effect of over 60% in size
Sequence of Cytochrome P450 2C19 (Homo sapiens) (P33261 whole entry, looked up): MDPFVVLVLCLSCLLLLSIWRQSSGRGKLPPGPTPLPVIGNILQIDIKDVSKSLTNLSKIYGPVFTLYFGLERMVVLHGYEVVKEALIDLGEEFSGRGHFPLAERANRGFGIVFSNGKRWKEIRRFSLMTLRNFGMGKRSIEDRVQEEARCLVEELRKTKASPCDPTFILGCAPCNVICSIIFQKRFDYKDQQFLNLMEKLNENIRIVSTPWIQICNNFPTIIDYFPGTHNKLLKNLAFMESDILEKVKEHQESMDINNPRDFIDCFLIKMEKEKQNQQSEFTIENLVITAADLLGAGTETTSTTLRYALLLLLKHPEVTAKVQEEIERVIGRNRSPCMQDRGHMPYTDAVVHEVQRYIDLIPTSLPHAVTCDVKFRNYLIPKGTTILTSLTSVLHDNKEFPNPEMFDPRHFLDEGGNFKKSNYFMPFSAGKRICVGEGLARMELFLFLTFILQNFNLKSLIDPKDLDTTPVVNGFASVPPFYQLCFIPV
Procedure, shortened: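 5 nM human CYP2C19 with 10uM Luciferin-H EGE (at KM) in 50mM KPO4, compound preincubated 10 min at 37C, then NADPH regeneration for 60 min at 37C. Luciferin read by luminescence after detection reagent; normalized to 57uM ketoconazole as full inhibition.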

## CCN1C(=NCCCOC(C)C)NC(c2ccccc2)C(C(=O)OC)=C1C (stereo not given)
[1]
  Potency: inactive
[2]
  Potency: inactive
[3]
  Potency: inactive
[4]
  Potency: inactive

## C=C[C@@H](C)[C@](C)(O)c1ccccc1
[1]
  Potency: 1510 nM (active)
[3]
  Potency: inactive
[4]
  Potency: inactive

## COC(=O)C1=C(C(=O)OC)[C@@H]2N(Cc3ccccc3)c3ccccc3[C@@]23CCC(=O)N(CCc2ccccn2)C3=N1
[1]
  Potency: 1510 nM (active)
[3]
  Potency: inactive
[4]
  Potency: inactive

## O=C1CCCC2=C1[C@H]1O[C@](CCCCN3C(=O)c4ccccc4C3=O)(Cc3ccccc31)O2
[1]
  Potency: 1900 nM (active)
[3]
  Potency: inactive
[4]
  Potency: inactive

## CCc1cc2c(nc1CC)CCN(CCC(C)=NOC[C@@H](O)[C@H]1O[C@@H]3OC(C)(C)O[C@H]3[C@@H]1O)C2
[1]
  Potency: 1690 nM (active)
[2]
  Potency: 2940 nM (active)
[3]
  Potency: inactive
[4]
  Potency: inactive

## C=C(C)C(=O)C=CC=Cc1ccccc1
[1]
  Potency: inactive
[2]
  Potency: inactive
[3]
  Potency: inactive
[4]
  Potency: inactive

## COC(=O)C12C[C@@H](C)C3C(C)C(c4ccccc4C31)N2C(=O)C(F)(F)F (stereo not given in full)
[1]
  Potency: inactive
[3]
  Potency: inactive
[4]
  Potency: inactive

## CCCCn1c(C)cc2c(c1=O)[C@H]1O[C@](CCCC)(Cc3cc(C#N)ccc31)O2
[1]
  Potency: 1900 nM (active)
[3]
  Potency: inactive
[4]
  Potency: inactive

## COC1=C(C(=O)c2ccccc2)C(=O)[C@@]2(CC=C(C)C)C[C@@H]([S+](=O)([O-])c3ccccc3)C(C)(C)[C@@]1(CC=C(C)C)C2=O
[2]
  Potency: 1900 nM (active)
[4]
  Potency: inactive

## COc1cc2c(c(OC)c1OC)C(c1ccccc1)(c1ccccc1)CC2NC(=O)C(F)(F)F (stereo not given)
[2]
  Potency: 2390 nM (active)
[4]
  Potency: inactive

## C=CCN=C1NC(c2cccc(C(F)(F)F)c2)C(C(=O)OC)=C(C)N1CC (stereo not given)
[2]
  Potency: inactive
[3]
  Potency: inactive
[4]
  Potency: inactive

## CCN1C(=NCc2cc(OC)c(OC)c(OC)c2)NC(c2cccc(C(F)(F)F)c2)C(C(=O)OC)=C1C (stereo not given)
[1]
  Potency: 1900 nM (active)
[3]
  Potency: inactive
[4]
  Potency: inactive

## C[C@H]1C[C@@H](C)O[C@@]2(C1)C(=O)N(Cc1ccc(F)cc1)c1ccccc12
[2]
  Potency: inactive
[3]
  Potency: inactive
[4]
  Potency: inactive

## COc1ccc(O[C@H]2C=C[C@@H](c3ccccc3)O[C@H]2COC(=O)CCC(C)=NOCC[C@@H]2C=C[C@H](OC(C)=O)[C@@H](COC(C)=O)O2)cc1
[2]
  Potency: inactive
[3]
  Potency: inactive
[4]
  Potency: inactive

## COC(=O)CC1c2ccccc2C=C(C=Cc2ccc3c(c2)OCO3)N1C(=O)OC (stereo not given)
[2]
  Potency: 1690 nM (active)
[4]
  Potency: inactive

## CC(C)=CCN1C(=O)[C@]2(O[C@H](COc3ccccc3)CC3=C2CCC3)c2ccccc21
[2]
  Potency: 1690 nM (active)
[4]
  Potency: inactive

## COC(=O)C1=C(C)N(Cc2ccccc2)C(=NCCc2cccnc2)NC1c1ccccc1 (stereo not given)
[2]
  Potency: inactive
[4]
  Potency: inactive

## COC(=O)C1=C(C)N(Cc2ccccc2)C(=NCc2ccc(OC)cc2)NC1c1cccc(F)c1 (stereo not given)
[2]
  Potency: inactive
[4]
  Potency: inactive

## CCCC[C@]12Cc3cc(C#N)ccc3[C@H](O1)c1c(cc(C)n(Cc3ccccc3)c1=O)O2
[1]
  Potency: 1690 nM (active)
[3]
  Potency: inactive
[4]
  Potency: inactive

## c1ccc(CNc2oc(-c3ccccc3)nc2-c2cccc3ccccc23)cc1
[2]
  Potency: 3290 nM (active)
[4]
  Potency: inactive

## COc1cc2c(cc1OC)[C@@H]1O[C@](CCCCN3C(=O)c4ccccc4C3=O)(C2)Oc2cc(C)n(Cc3ccccc3)c(=O)c21
[1]
  Potency: 1510 nM (active)
[3]
  Potency: 1690 nM (active)
[4]
  Potency: inactive

## CC(C)=CCC1(CC=C(C)C)C(=O)C(C(=O)c2ccccc2)=C2OC(C)(C)CCC2(CC=C(C)C)C1=O (stereo not given)
[5]
  activity change, negative = inhibition: -24.2% [at 11.4 µM]
[6]
  Potency: 3980 nM (active)
[7]
  activity change, positive = activation: -69.3% [at 11.4 µM]
[8]
  activity change, negative = inhibition: 20.1% [at 11.4 µM]
[9]
  activity, negative = inhibition: -5.29% [at 11.4 µM]
[1]
  Potency: 1690 nM (active)
[4]
  Potency: inactive

## CCN1C(N(C)CCc2c[nH]c3ccccc23)=NC(c2cccc(C(F)(F)F)c2)C(C(=O)OC)=C1C (stereo not given)
[2]
  Potency: inactive
[3]
  Potency: inactive
[4]
  Potency: inactive

## COC(=O)C1=C[C@@]2(c3ccc(OC)cc3[C@@H](OC)[C@@H]2C)[C@@H]2C=C[C@@H]1C2
[1]
  Potency: inactive
[3]
  Potency: inactive
[4]
  Potency: inactive

## CC(CCN1CCc2nc(-c3ccccc3)c(-c3ccccc3)cc2C1)=NOC[C@@H](O)COCc1ccco1
[2]
  Potency: inactive
[3]
  Potency: inactive
[4]
  Potency: inactive

## CC1=CC[C@@H](COc2ccccc2)O[C@@]2(C1)C(=O)N(Cc1ccccc1C(F)(F)F)c1cccc(Br)c12
[2]
  Potency: 1690 nM (active)
[4]
  Potency: inactive

## COc1ccc(O[C@H]2C=C[C@@H](c3ccccc3)O[C@H]2CON=C(C)CCN2CCCCc3nc(C)c(C)cc32)cc1
[1]
  Potency: 1510 nM (active)
[3]
  Potency: inactive
[4]
  Potency: inactive
